From PubChem BioAssay (NCI) come the findings set out here.

Compounds without any hit were thinned out: in the full panel of roughly 83,000, 20% have a hit.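 In brief: 96-well plates, 48 h treatment, single concentration, percent growth endpoint.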 Activity calls are given as the source filed them.

The assay concerns UO-31 renal. Briefly: NCI-60 one-dose screen, 48 h (100 = growth as untreated, 0 = no growth, -100 = all killed). The note with it: 10 µM unless noted. How it is done:
Growth inhibition of the UO-31 human tumor cell line is measured as a screen for anti-cancer activity. Cells are grown in 96 well plates and exposed to the test compound for 48 hours. Compounds are tested at a single concentration, which is 10^-5 M for most compounds. The reported endpoint is percent growth (GI% or GIPRCNT), where numbers from 0 - 100% represent growth inhibition, and numbers from -100% - 0 represent cell death. For example, a value of 40 represents 60% growth inhibition. A value of 0 means no net growth occurred over the course of the experiment. A value of -40 indicates 40% of cells at the beginning of the experiment died by the end of the experiment. A value of -100 means all cells are dead at the end of the experiment.
NCI-60 Human Tumor Cell Lines Screen was performed using the standard one-dose NCI protocol, which is described in more detail at https://dtp.cancer.gov/discovery_development/nci-60/default.htm.
Compounds with GIPRCNT values below 10 were considered active. Activity score was based on GIPRCNT using the following formula: […]
Score is 0 for GIPRCNT values of 100 or above, 50 for GIPRCNT values of 0, and 100 for GIPRCNT values of -100.
`CCNc1cc(S(=O)(=O)O)ccc1C`: the growth was 101% (inactive).

As to `O[C@@H]1CCO[C@H](c2ccc3ccccc3c2)C1`, the growth is 93.4% (inactive).

For the molecule `NS(=O)(=O)c1ccc(Nc2nc(O)c(/C=C3\C=Nc4ccccc43)s2)cc1`, the growth is 70.7% (inactive).

On to `COC(=O)/C=C/C(=O)c1cc(C)cc(C)c1O`, for which the growth was 88% (inactive).

Regarding `CN(C)CCCOc1c(Br)cc(/C=C/C(=O)N(C)CCc2cc(Br)c(OCCCN(C)C)c(Br)c2)cc1Br`, the growth was 65.7% (inactive).

Take `CCCCCCCCCCCCCCCCNc1ccccc1`: the growth is 57.9% (inactive).

On to `CCCCOc1c(N)cc(Cl)cc1C(=O)OCCN(CC)CC`, for which the growth is 82.3% (inactive).

With `CCCCCCCCCCCCCCCC(=O)NS(=O)(=O)OC[C@H]1O[C@@H](n2cnc3c(N)ncnc32)[C@H](O)[C@@H]1O`, the growth was -69.8% (active).

On to `C[C@]12CC[C@@H]3c4ccc(O)c(N)c4CC[C@H]3[C@@H]1CC[C@@H]2O`, for which the growth is 109% (inactive).

As to `O=S(=O)(CCN1CCOCC1)Nc1cncc(-c2ccc3ncnc(Nc4ccc(F)c(Cl)c4)c3c2)c1`, the growth is 51.9% (inactive).

`c1coc(CSc2ncnc3nc[nH]c23)c1`: the growth was 86.5% (inactive).

On to `O=[N+]([O-])c1ccccc1NC1c2ccccc2Oc2ccccc21`, for which the growth was 60.8% (inactive).

Consider `COc1cc(-c2nc(N)n(CC(=O)Nc3ccc(/C(C)=N\O)cc3)n2)cc(OC)c1OC`, for which the growth was 79.5% (inactive).

Turning to `CN(C)CCS(=O)(=O)Nc1cc(-c2ccc3ncnc(Nc4ccc(F)c(Cl)c4)c3c2)cnc1Cl`, the growth is -61.2% (active).

For `O=C1OC(N(Cc2ccc(Cl)cc2)c2ccccc2)c2ccccc21` (stereo not given), the growth was 94.5% (inactive).

As for `COc1ccc(-c2c(C#N)cnc(N)c2-c2nc3cc(C)c(C)cc3[nH]2)cc1`, the growth was 83.9% (inactive).

Regarding `COCCNC(C(=O)c1ccccc1)c1ccccc1` (stereo not given), the growth is 97.7% (inactive).

Turning to `CN1CCN(CC(=O)N(C)c2ccc(N=C(c3ccccc3)c3c(O)[nH]c4ccc(C#N)cc34)cc2)CC1`, the growth is 23.9% (inactive).

`O=C(Nc1cccc(-n2ccc3c(NC(=O)c4ccccc4)nccc32)c1)Nc1ccc(Cl)c(C(F)(F)F)c1`: the growth is 27.8% (inactive).

`COc1cc(CN(c2ccc(Cl)cc2)C2OC(=O)c3ccccc32)cc(OC)c1OC` (stereo not given): the growth was 72.4% (inactive).

Regarding `COc1cc([C@@H]2c3cc4c(cc3C(OC3O[C@@H]5COC(C)O[C@H]5[C@H](O)[C@H]3O)C3COC(=O)[C@@H]32)OCO4)cc(OC)c1O` (stereo not given in full), the growth is 64.3% (inactive).

As for `CN1CCN(Cn2nc(-c3cc(F)c(Cl)cc3Cl)n(/N=C/c3ccc(N(C)C)cc3)c2=S)CC1`, the growth is 55.5% (inactive).

For `c1ccc(-c2nc3sc(C(c4ccccc4)c4ccccc4)nn3c2-c2ccccc2)cc1`, the growth was 90.8% (inactive).

Take `O=C1COc2ccccc2C(=O)N1CCCCN1CCCCC1`: the growth was 91.7% (inactive).

Turning to `O=C1CCC(=O)N1C1CCCCC1`, the growth was 84.3% (inactive).

As to `CCOc1ccc(Cc2nccc3cc(OCC)c(OCC)cc23)cc1OCC`, the growth is 37.5% (inactive).

`O=C(NCCNc1nccc(-c2c(-c3cccc(O)c3)nc3sccn23)n1)c1ccccc1`: the growth is 87.7% (inactive).

For the molecule `Nc1ncnc2c1ncn2C1OC(COC(c2ccccc2)(c2ccccc2)c2ccccc2)C(O)C1O` (stereo not given), the growth is 80.5% (inactive).

Turning to `COc1ccc(-c2cc(-c3nnc(SC/C(=N\O)c4ccccc4)n3-c3ccccc3)c3ccccc3n2)cc1`, the growth was 75.3% (inactive).

Consider `O=C(Cn1c2ccccc2c2ccncc21)N/N=C\c1ccc2ccccc2c1`, for which the growth is -28.3% (active).

For the molecule `COc1ccc(CCNC=O)cc1OC`, the growth was 82.3% (inactive).

Turning to `C=C1C(=O)O[C@H]2[C@H]1CC/C(COC(=O)CCCC(=O)OC/C1=C/CC[C@@]3(C)O[C@H]3[C@H]3OC(=O)C(=C)[C@@H]3CC1)=C\CC[C@@]1(C)O[C@@H]21`, the growth was 13.6% (inactive).

`Fc1ccc(/C=N/n2c(-c3cc(Cl)cc(Cl)c3Cl)nn(CNc3ccc(Cl)nn3)c2=S)cc1`: the growth is 89.4% (inactive).

On to `O=c1c(-c2ccc3c(c2)OCO3)coc2c(CO)c(O)ccc12`, for which the growth is -81.9% (active).

As to `COc1ccccc1N1CCN(CCCOc2ccc(OCCCN3CCN(c4ccccc4OC)CC3)c(C(=O)c3cc(OC)c(OC)c(OC)c3)c2)CC1`, the growth was 102% (inactive).

On to `O=C(c1cc(-c2ccc(Cl)cc2)nc2ccccc12)N1N=C(c2ccccc2)CC1c1cc(-c2ccccc2)nn1-c1ccccc1` (stereo not given), for which the growth was 70.4% (inactive).

Take `O=C(Nc1cccc([N+](=O)[O-])c1)c1ccc2ccccc2c1O`: the growth was 49.8% (inactive).

For the molecule `COc1cc(C(=O)NNC(=O)c2ccccc2C(=O)O)cc(OC)c1OC`, the growth is 49% (inactive).

With `O=C(NCCNc1nccc(-c2c(-c3cccc(O)c3)nc3sccn23)n1)c1cccc(C(F)(F)F)c1`, the growth is 73.4% (inactive).

Consider `COc1cc(NC(C)CCCN2C(=O)c3ccccc3C2=O)c2ncccc2c1OC` (stereo not given), for which the growth was 59.4% (inactive).
